IMPase inh = membrane-permeable compound that blocks inositol monophosphatase | CHO-M1 cells, IP1 accumulation, HTRF TR-FRET ratio | inhibition (IP1 accumulation), % at 46.1 µM | AID 901 | 120,000 tested, under 10 active | P97697; active = well fitted curve in the direction sought with a large enough effect in the signal ratio, not every such curve was filed as active; inconclusive = small, poorly fitted or top-dose-only effect, or a change in a side signal; inactive = no such curve, though single readings can be large or run the other way; the % refers to the signal ratio;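 also: cells stimulated with carbachol in lithium chloride buffer; plate controls were DMSO basal wells for no effect and reference inhibitor wells for full effect; higher means more IMPase inhibition seen as more IP1 and lower FRET ratio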
Target sequence (P97697 whole entry, looked up): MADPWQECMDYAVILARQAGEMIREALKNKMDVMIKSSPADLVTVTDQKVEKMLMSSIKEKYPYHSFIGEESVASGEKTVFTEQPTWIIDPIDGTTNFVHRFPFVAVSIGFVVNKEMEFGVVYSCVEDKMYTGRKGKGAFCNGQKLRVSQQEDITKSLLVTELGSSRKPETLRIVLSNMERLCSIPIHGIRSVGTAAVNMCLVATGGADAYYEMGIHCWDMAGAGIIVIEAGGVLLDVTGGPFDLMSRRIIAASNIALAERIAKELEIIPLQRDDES
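Carbachol-driven Gq signalling in CHO-M1 cells (2000/well) generates IP1. Compounds that block IMPase raise IP1 and so reduce the FRET signal from Eu-anti-IP1 and d2-IP1 after a 10 min room-temperature lysis.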
KinaseGlo FLuc = counter-screen: inhibitors of Kinase-Glo firefly luciferase; Kinase-Glo luciferase, ATP luminescence, 8 min; Q27757; Potency, µM (series often up to 38.3 µM), inactives show top-dose activity change, negative = inhibition, usual class: inhibitors; AID 1379; actives 0.28% (n = 200,000); active = well fitted inhibition curve with a large enough effect; inconclusive = small, poorly fitted or top-dose-only effect; also: potency is read from the fitted curve at half-maximal effect; nearly all actives have a fitted effect of over 60% in size
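Kinase-Glo luciferase light output from ATP and luciferin was measured with 10 uM ATP, within the enzyme's linear range. Buffer: 50 mM imidazole pH 7.2, 50 mM KCl, 7 mM MgCl2, 0.01% Tween 20, 0.05% BSA; luminescence read after 8 min at ambient temperature.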
PNC assembly inh = perinucleolar compartment assembly inhibition; PC3M PTB-GFP, PNC prevalence imaging, 16 h; active compounds read low; activity change (PNC), negative = inhibition, % at 10 µM; actives 3.1% (n = 140,000);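 active = readout at or below -70, meaning at least 70% loss of cells showing the perinucleolar compartment, a nuclear body marking cancer cells; inconclusive = readout between -30 and a set limit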;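 also: plate controls were DMSO wells for no effect and camptothecin positive control wells for full effect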
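Compounds are pinned in duplicate onto adhered PC3M cells stably expressing GFP-tagged PTB and incubated 16 h at 37 C. Cells are then fixed, nuclei stained with Hoechst, and PNC-positive cells counted.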
HPGD block = inhibitors of human 15-hydroxyprostaglandin dehydrogenase (HPGD); P15428; Potency, µM, inactives show at the highest dose activity change, negative = inhibition, actives largely listed as inhibitors; AID 894; purified HPGD, NADH fluorescence kinetic, PGE2 substrate; actives 4.3% (n = 150,000); also: potency is read from the fitted curve at half-maximal effect
Target sequence (P15428 whole entry, looked up): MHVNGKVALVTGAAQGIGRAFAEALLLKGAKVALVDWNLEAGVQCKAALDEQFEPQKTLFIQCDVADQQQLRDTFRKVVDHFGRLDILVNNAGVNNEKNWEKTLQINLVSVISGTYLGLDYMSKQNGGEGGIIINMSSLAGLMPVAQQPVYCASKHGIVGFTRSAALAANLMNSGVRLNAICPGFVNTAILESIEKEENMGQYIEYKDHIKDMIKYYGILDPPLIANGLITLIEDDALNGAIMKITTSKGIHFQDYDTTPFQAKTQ
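NADH formation kinetics: reaction with 30 uM PGE2 and 1 mM NAD+ (final), 20 nM enzyme, Tris-HCl pH 8 with Tween 20, after 15 min compound preincubation at room temperature. Fluorescence change, last versus first of five reads.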
ALDH1A1 block = inhibitors of human aldehyde dehydrogenase 1A1. P00352. actives 7.3% (n = 220,000). AID 1030. Purified ALDH1A1, NADH fluorescence, propionaldehyde substrate. Potency, µM (titrated, usually from 75.3 µM), for inactives: at the highest dose activity, negative = inhibition, hits mostly inhibitors;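 also: potency is read from the fitted curve at half-maximal effect; plate controls were no enzyme wells and a reference inhibitor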
Lamin A splicing = modulators of lamin A splicing. HeLa LMNA splicing GFP/RFP minigene ratio, 48 h. Potency, µM (top dose mostly 46.1 µM), for inactives: at the highest dose ratio change, negative = inhibition, usual class: inhibitors. actives 0.01% (n = 200,000); active = well fitted inhibition curve with a large enough effect in the signal ratio, with a control signal flat, not every such curve was filed as active; inconclusive = small, poorly fitted or top-dose-only effect, or effect the other way, or a change in a side signal; the % refers to the signal ratio; also: potency is read from the fitted curve at half-maximal effect
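S3 HeLa cells stably expressing lamin A-EGFP splicing minigene plus DsRed2, 600 cells/well, 48 h compound exposure at 37C. Laser-scanning cytometry; analysed as GFP (500-530 nm)/RFP (575-640 nm) total intensity ratio; 0.5% DMSO vehicle.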
An asterisk follows results filed as active; ? = inconclusive; / = no result shown; [ ] = remark or other dose. A selection: hits, their analogues and other compounds. The true share with any hit is near 10%. Unless noted, calls follow the shape of the dose curve; as a rule, active = well fitted inhibition curve with a large enough effect (not every such curve was filed as active); inconclusive = small, poorly fitted or top-dose-only effect, or another doubt; inactive = no such curve, though single readings can be large or run the other way. Unless noted, % is scaled to controls: 0 for no effect and ±100 for the full control effect.

SMILES	IMPase inh	KinaseGlo FLuc	PNC assembly inh	HPGD block	ALDH1A1 block	Lamin A splicing
COC(=O)c1c(NC(=O)c2ccccc2)sc(C(=O)c2ccccc2)c1C	-4	-1%	65	-24%	14µM*	?
Cc1cccc(NC(=O)/C(=C\c2ccc([N+](=O)[O-])o2)NC(=O)c2ccc(Cl)cc2)c1	-4	-1%	-23	-28%	4.5µM*	?
COCCN(CCOC)S(=O)(=O)c1ccc(C(=O)Nc2sc3c(c2C(N)=O)CCCCC3)cc1	11	-3%	-119*	?	?	-2%
C[N+]1(C)C2CCC1CC(OC(=O)C(O)c1ccccc1)C2 (centres undefined)	/	-1%	/	-19%	3%	/
Cc1c(C)c2cc(Cl)c(OCc3nn[nH]n3)cc2oc1=O	-4	/	-122*	/	?	7%
CO[C@]12C(COC(N)=O)C3=C(C(=O)C(C)=C(N)C3=O)N1CC1NC12 (some centres undefined)	/	-11%	/	-11%	-3%	/
CCn1cc[n+](C)c1P(c1ccccc1)c1ccccc1	7	-2%	-13	25µM*	8%	?
CCOC(=O)CSc1nc(C)c2cc(C)c(C)cc2n1	/	-1%	/	/	-14%	-1%[46 µM]
CC1=NN(C(=O)c2ccc(Cn3cc(Br)c([N+](=O)[O-])n3)o2)C(O)(C(F)(F)F)C1 (centres undefined)	/	-4%	-114*	-6%	3%	?
O=c1c2ccccc2nc(N/N=C/c2c(O)ccc3ccccc23)n1O	11	-6%	-19	22µM*	?	?
CC1CN(c2snnc2C=C2C(=O)OC(C)(C)OC2=O)CC(C)O1 (centres undefined)	/	2%	/	/	20µM*	/
CCOC(=O)C(C)n1cnc2c1c(=O)[nH]c(=O)n2C (centres undefined)	2	1%	-100*	-19%	7%	2%
COCCNC(=O)c1onc(CCl)c1C(=O)OC	-2	-3%	13	-16%	28µM*	-7%
COc1ccc(C(=O)CN2C(=O)N(c3cc(C)cc(C)c3)S(=O)(=O)c3ccccc32)cc1	/	/	/	/	/	-4%[46 µM]
CN1CCN(c2ncc3nc(-c4ccccc4)c(=O)n(C)c3n2)CC1	/	/	/	/	?	-10%
Cc1nn(Cc2ccccc2)c(C)c1/C=N/NC(=O)c1cccnc1	/	-4%	?	32µM*	-6%	-13%
CC1(C)C(=O)C(c2ccccc2)=C2CN3C(=O)N(CCc4ccccc4)C(=O)C3(Cc3ccccc3)C=C21 (centres undefined)	/	-3%	/	-17%	-29%	/
COCCCn1c(SCC(=O)n2c(C)c(C)c3ccccc32)nnc1-c1ccoc1C	4	0%	?	-11%	25µM*	-11%
Cc1ccc(/C=N/n2c(=O)c(C(C)(C)C)nn3cnnc23)cc1	-11	0%	-94*	-12%	2%	-6%
CC1CN(c2nc3ccccn3c(=O)c2/C=C(\C#N)S(=O)(=O)c2ccccc2)CC(C)O1 (centres undefined)	7	-1%	15	18µM*	13µM*	13%
O=C(/C=C/c1cccc([N+](=O)[O-])c1)NCCSCc1ccc(Cl)cc1Cl	/	-2%	12	-8%	?	?
O=C1CN(CC(=O)N2CCCCC2)c2ccccc2O1	-7	-4%	22	8%	-10%	?
O=S(=O)(NCC(c1cccs1)S(=O)(=O)c1ccccc1)c1ccc(F)cc1 (centres undefined)	/	/	/	/	/	-11%[46 µM]
COc1ccc(-c2[nH]ncc2CN2CCCC2c2nonc2C)c(F)c1 (centres undefined)	/	-2%	/	/	?	15%[46 µM]
CN(Cc1cccc2cnccc12)C(=O)CCc1nnc(CCc2ccccc2)o1	/	1%	/	/	28µM*	11%[46 µM]
SMILES	IMPase inh	KinaseGlo FLuc	PNC assembly inh	HPGD block	ALDH1A1 block	Lamin A splicing
CCCc1[nH][nH]c(=O)c1C(c1cccc(Cl)c1)C(C#N)C#N (centres undefined)	0	1%	14	16µM*	14µM*	-2%
COc1ccccc1CCc1nnc(CCC(=O)N(C)Cc2cccc3ncccc23)o1	/	0%	/	/	6%	-1%[46 µM]
COC(=O)C(C)Sc1nc2c(c(=O)[nH]c(=O)n2C)n1CCC(C)C (centres undefined)	-3	0%	0	-15%	?	0%
CCOc1ccc2ncc(S(=O)(=O)c3ccc(C)cc3)c(N3CCC4(CC3)OCCO4)c2c1	2	/	?	/	3.2µM*	?
O=C(CN1N=C(c2ccccc2)CCC1=O)NCc1ccc(F)cc1Cl	/	/	/	/	/	-11%[46 µM]
O=C1OCCN1CCNCc1cn(-c2ccc(F)cc2)nc1-c1ccccc1Cl	/	-1%	/	/	?	?
COc1ccccc1NS(=O)(=O)c1cc(NC(=O)c2cccs2)ccc1N1CCCCC1	/	-2%	-8	-17%	-13%	?
CCCN1C(=O)/C(=c2\sc3nc(=O)c(Cc4ccc(C)cc4)nn3c2=O)c2ccccc21	/	1%	/	/	6.3µM*	?
O=C1ON=C(c2cccc([N+](=O)[O-])c2)/C1=C/c1ccc(O)cc1	/	0%	/	/	10µM*	-8%[9.22 µM]
CCOC(=O)c1ccc(N2C(=O)CC(NC3CCN(C(=O)c4ccc(F)cc4)CC3)C2=O)cc1 (centres undefined)	-2	-1%	-1	-7%	14µM*	-4%
CC1=CC(=O)[C@@H]2C[C@H]1C2(C)C	2	2%	/	3%	-1%	/
Cc1ccc(-c2nnn(CC(=O)NCCC3=CCCCC3)n2)cc1	13	0%	-21	-13%	28µM*	-2%
O=C(CSc1ncccn1)Nc1ccc(S(=O)(=O)N2CCCCC2)cc1	4	-3%	83	-7%	3%	-3%
N#Cc1c(-c2cccs2)nc(SCc2ccc(Cl)cc2)[nH]c1=O	/	-2%	/	/	6%	/
Cc1nc2cncnc2n(C2CC2)c1=O	/	/	/	/	?	-2%
CCCC(CCC)C(=O)Nc1cc(-c2cn3cccnc3n2)ccc1OC	/	/	/	/	/	22%[46 µM]
Cn1c(C(=O)N2CCCC(C(=O)NCc3ccc4c(c3)OCO4)C2)cc2sccc21 (centres undefined)	7	1%	11	-11%	3.5µM*	-18%
Cc1cccn2cc(-c3cccc(NC(=O)C(C)C)c3)nc12	-2	/	/	/	/	/
COc1cc(OC)cc(C(=O)N2CCN(Cc3cccc(F)c3)CC2)c1	4	1%	32	0%	?	-2%
S=c1[nH]nc(-c2cc(-c3ccccc3)n[nH]2)n1/N=C/c1ccc(Br)s1	/	/	/	/	16%	/
Cc1ccc2c(Cl)c(C(=O)NCc3cccnc3)sc2c1	1	2%	7	?	12%	46%
CCOC(=O)N1CCN(S(=O)(=O)c2ccc(OCC)c(C)c2)CC1	2	2%	25	-9%	16µM*	?
COc1ccc(CNC(=O)CCCCCn2c(=O)[nH]c3ccccc3c2=O)cc1	/	/	/	/	/	-10%[46 µM]
